Compound activity deposited in PubChem BioAssay by National Center for Advancing Translational Sciences (NCATS).
Most compounds without a hit are left out; they make up all but 2.1% or so of the library.
Abeta yeast res = compounds reversing amyloid beta toxicity in yeast | yeast expressing A-beta42, growth rescue, OD600, 48 h; response scale: 0% DMSO, 100% iron-clioquinol control | Potency, µM (titrated, usually from 46.1 µM), actives largely listed as activators | 0.063% of 410,000 active; note: nearly all actives have a fitted effect of over 55% in size
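Yeast growth medium received pinned compounds, then yeast cells expressing toxic A-beta were added; plates incubated at 30 C for 48 hr. Growth read as absorbance at 600 nm, normalized to DMSO and equimolar FeCl3 plus clioquinol controls.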
FUS suppressor = FUS proteinopathy suppression in yeast; AID 1347120; Potency, µM (highest dose often 76.6 µM), hits mostly activators; S. cerevisiae FUS-expressing, growth rescue, OD600, 24 h; 0.24% of 390,000 active; note: nearly all actives have a fitted effect of over 55% in size
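Read-out: OD at 600 nm after 24hr at 30C, reporting rescue of FUS-induced yeast toxicity. Cells at OD 0.005 in galactose (2%) minimal medium; compounds tested in a dilution series; CP55940 titration from 92uM final as control.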
aSyn yeast inh = alpha-synuclein toxicity inhibition in yeast; Potency, µM (series often up to 46.1 µM), actives largely listed as activators; AID 652106; 0.14% of 370,000 active; Yeast expressing alpha-synuclein, growth rescue, BacTiter-Glo, 24 h; note: nearly all actives have a fitted effect of over 65% in size
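Rescue of yeast growth: cells expressing toxic alpha-synuclein, induced in galactose at OD600 0.02, incubated with compound 24 h at 30 C. ATP luminescence quantified growth; inhibitors of toxicity appear as activators.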
TDP43 rescue = TDP-43 toxicity inhibition in yeast; TDP-43 expressing yeast growth rescue, BacTiter-Glo, 24 h; Potency, µM (highest dose often 46.1 µM), usual class: activators; 1.8% of 410,000 active; note: nearly all actives have a fitted effect of over 50% in size
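Cell-based yeast growth screen: TDP-43 expression induced in galactose, inoculum OD600=0.02 after raffinose pregrowth to mid-log. Read-out BacTiter-Glo luminescence at 24 hr, 30 deg C; inhibition of toxicity seen as signal increase.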
Numbers stand for hits; – = inactive; ? = inconclusive; · = no result shown; [ ] = remark or other dose. Calls come from the whole dose curve; as a rule, active = well fitted curve in the direction sought with a large enough effect; inconclusive = small, poorly fitted or top-dose-only effect, or another doubt; inactive = no such curve, though single readings can be large; an effect the other way counts as inactive or inconclusive.

SMILES	Abeta yeast res	FUS suppressor	aSyn yeast inh	TDP43 rescue
CCOc1ccc(N2C(=O)C(=O)/C(=C(/O)c3ccccc3)C2c2ccccc2[N+](=O)[O-])cc1 (stereo not drawn)	–	–	–	–
CC1CC(=O)Nc2ccccc2N1C(=O)CSc1ncnc2sccc12 (stereo not drawn)	–	?	–	–
C#CCNC(=O)C[C@H]1C[C@@]2(C(=O)OC)C(=C[C@H](C(C)(C)C)O[C@@H]2C)N(Cc2ccc(Cl)cc2Cl)C1=O	·	17.8µM	·	·
Cc1ccc(Cn2c(CN3CCN(c4cccc(Cl)c4)CC3)nc3c2c(=O)n(C)c(=O)n3C)cc1	–	?	·	?
CCCOc1ccc(F)cc1-c1cc(C(=O)NCc2ccccc2OC)[nH]n1	–	–	–	35µM
C=C(C)n1c(=O)n(Cc2ccccc2C)c2ccccc21	–	–	–	11µM
CC(=O)c1ccc(NC(=O)Nc2sc3nc4n(c(=O)c3c2C)CCC(C)CC4)cc1 (stereo not drawn)	–	–	·	–
CC(=O)c1ccc(NC(=O)CSc2cn(CC(=O)N3CCCCC3)c3ccccc23)cc1	–	–	·	–
CC1(C)CC(=O)C=C(Nc2ccccc2NC(=O)c2cccc(F)c2F)C1	·	–	·	·
O=C(N/N=C/c1cc([N+](=O)[O-])ccc1O)C1CCCCC1	–	–	4µM	–
O=C(Nc1ccccc1)C1Cc2c(-c3ccccc3Oc3ccccc3)ccnc2O1 (stereo not drawn)	–	–	–	–
C#CCSc1nc2ccccc2c(=O)n1CC=C	·	·	–	·
COc1cccc2c(=O)c3c(cnn3C)n(C)c12	?	–	25.1µM	?
Cc1cc(Cl)ccc1-n1c(CCC(=O)O)ccc1-c1cccs1	–	?	·	22µM
COc1ccc(N2CCN(c3cnc4ccccc4n3)CC2)cc1	–	–	–	–
Cc1cccc(OCCCC(=O)NNC(=O)c2ccncc2)c1	–	–	–	–
COc1ccc(-c2cc(C(=O)N(C)Cc3ccc(F)cc3)c3ccccc3n2)cc1OC	–	–	–	22.4µM
O=C(COc1ccc(Br)cc1)N1CCN(c2ccc([N+](=O)[O-])c(N3CCCCC3)c2)CC1	–	–	–	8.9µM
O=C(NCc1ccccc1)C1C(=O)Nc2ccccc2C(=O)N1C1CCCC1 (stereo not drawn)	–	–	–	–
CC(=O)NC1CCCCN(C(C)C)C1=O (stereo not drawn)	·	–	·	·
NC(=O)c1ccc(N2CCN(c3ncc(C(F)(F)F)cc3Cl)CC2)cc1	–	–	–	–
Cc1ccc(Cl)cc1N1CCN(C(=O)c2cnc(N3CCOCC3)c3ccccc23)CC1	–	16µM	·	22µM
COc1ccc(-c2nn3c(-c4cc(C)[nH]n4)nnc3s2)cc1	·	·	–	·
O=C1c2ccccc2-c2onc3ccc(Oc4ccccc4)c1c23	–	·	?	7.1µM
O=C(Oc1ccccc1/C=C\C(=O)c1cc2ccccc2o1)c1cccc(F)c1	–	–	–	?
SMILES	Abeta yeast res	FUS suppressor	aSyn yeast inh	TDP43 rescue
Cc1cc(=O)oc2c(C)c(OCC(=O)NCCCN3CCOCC3)ccc12	–	–	–	–
COc1cccc(CCNC(=O)c2c(O)nc3ccccn3c2=O)c1	–	–	·	–
CC(NC(=O)CCCCCCN1C(=O)c2ccccc2C1=O)c1ccc2c(c1)CCCC2 (stereo not drawn)	–	·	–	35µM
O=C(Nc1nnc(-c2ccccc2)o1)c1cc(Cl)sc1Cl	?	–	3.16µM	–
COC(=O)c1ccc(Cn2nc([N+](=O)[O-])c(Br)c2C)cc1	?	–	?	14µM
O=C(Nc1ccc(Cl)c(Cl)c1)Nc1ccon1	–	–	–	35µM
CC(=O)N1CCc2cc(S(=O)(=O)NCCC(=O)N(C)Cc3ccccc3F)ccc21	·	–	·	·
CCOc1ccc(CNC(=O)C2CCN(S(=O)(=O)c3ccc4c(ccn4C)c3)CC2)cc1	–	?	·	–
CCCCCCSc1cc(C)nc2ncnn12	–	–	–	25µM
CC(=O)Nc1cc(C(=O)NCc2ccco2)ccc1Sc1ccc(Cl)cc1	–	–	–	–
S=c1[nH]nc(Cc2sc(-c3ccccc3)nc2-c2ccccc2)o1	–	?	–	12.6µM
CN(C)/C=N/c1nc2nccc(-c3ccccn3)n2n1	–	–	–	–[9.22 µM]
COc1ccc([C@H]2C[C@@H](n3cc(-c4ccc(F)cc4)nn3)[C@H](O)CN2C(=O)C2CCCCC2)cc1	–	–	–	–
O=c1[nH]c2cc3c(cc2cc1C(c1nnnn1Cc1ccccc1)N1CCCCCC1)OCCO3 (stereo not drawn)	–	–	–	–
Cn1ncc2c(Nc3ccc(Cl)c(Cl)c3)ncnc21	–	–	–	7.1µM
CCOC(=O)C(C(=O)OCC)C(c1ccccc1)N1CCN(c2ccccc2)CC1 (stereo not drawn)	–	–	–	12.6µM
COC(=O)Nc1ccc(S(=O)(=O)NNC(=O)c2c(O)c3ccccc3n(C)c2=O)cc1	–	–	–	–
CC(=O)c1cccc(-c2ccnc3c2CC(C(=O)Nc2cccc(OC(F)(F)F)c2)O3)c1 (stereo not drawn)	?	–	–	35µM
Cn1ncc2c(NCc3cccc(Cl)c3)ncnc21	–	–	·	14µM
O=S1(=O)CCOC[C@H](Cc2ccccc2)N1Cc1cccc(Cl)c1	–	–	–	?
Cc1ccc(-c2nc3cnccn3c2Nc2ccccc2)o1	–	–	20µM	35.5µM
COc1cc2cc(C(c3nnnn3C(C)(C)C)N3CCc4ccccc43)c(=O)[nH]c2cc1OC (stereo not drawn)	–	28µM	–	–
Cc1nnc(SCc2ccccc2Cl)c2cc3occc3n12	–	?	·	35µM
COc1ccc(CCCNC(=O)C2Cc3c(-c4ccccc4)ccnc3O2)cc1 (stereo not drawn)	–	–	–	32µM
Cc1ccc(CNc2ncnc3c2cnn3-c2ccc(C)cc2C)cc1	–	–	·	35.5µM
SMILES	Abeta yeast res	FUS suppressor	aSyn yeast inh	TDP43 rescue
O=C1N[C@@H](Cc2ccccc2)COC(=O)[C@H](Cc2ccc(F)cc2)CC/C=C/C[C@@H]1CC(=O)N(CCO)Cc1ccccc1	–	?	–	–
COC(=O)[C@]12C[C@H](CC(=O)N3CCSCC3)C(=O)N(Cc3ccc(Cl)cc3Cl)C1=C[C@H](C(C)C)O[C@@H]2C1CC1	·	–	·	·
O=C(O)Cc1ccc(Oc2ncc(C(F)(F)F)cc2Cl)cc1	–	–	–	12.6µM
Cc1cc(C)cc(NC(=O)CCS(=O)(=O)c2ccc3c(c2)oc(=O)n3C)c1	–	–	·	–
Fc1cccc(NC(=S)N2CCc3ccccc32)c1	?	–	–	14.1µM
Cc1ccccc1NC(=O)c1ccccc1-c1ccccc1	–	–	–	–
CCc1cc2c(=O)[nH]c(-c3ccccn3)nc2s1	?	·	18µM	?
COc1ccc(/C=C/CN2CCC(CO)(Cc3ccccc3Cl)CC2)cc1	–	–	–	–
